Measurements published in PubChem BioAssay AID1159580 (chemical genetic matrix, 2015).
Screen size: about 5,500 compounds; about 2,000 (36%) were called active. Not shown: some 18% with an inconclusive outcome. No stated cut-off is given here; in the data, active means normalized growth mostly below about 0.91 (no sharp cut-off); inconclusive means no clear call, values can overlap the other calls; inactive means mostly above about 0.92. Some of the results follow. *1 amine or outer side, *2 acyl side, *3 side chain or, on linkers, in order; H or OH if unused. Where a SMILES comes first, the peptide text is derived from it. Bridges are numbered along the chain shown (N, C = ends). [ ]: non-standard residue; d: D form. The star is where a group is joined. ξ: configuration not given here. ΔAla(E,3-NHCONH2) = NC(=O)N/C=C(/N)C(=O)O; X2 = NC1=NCCC(C(N[*:1])C(=O)[*:2])N1; ξβ3hOrn = NCCCC(N)CC(=O)*; Dap = NC[CH](N)C(=O)O

Experiment: chemical genetic growth profiling, strain panel (AID 1159580);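 further: tested at 20 µM; growth read once vehicle control cultures reached saturation at 30 °C; 1 = growth at the plate median or of vehicle wells; lower values mean less growth of the strain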
Conditions: growth OD

Measured: normalized growth

NCCCC(N)CC(=O)NCC1NC(=O)C(CO)NC(=O)C(N)CNC(=O)C(C2CCN=C(N)N2)NC(=O)/C(=C\NC(N)=O)NC1=O (stereo not drawn) (H-[Dap]S[Dap](ξβ3hOrn)[ΔAla(E,3-NHCONH2)][X2]; lactam 1-C; configuration not given here)
inactive: S. cerevisiae deletion strains, locus YJR066W, strain TOR1, active compounds read low 0.98 | S. cerevisiae deletion strains, locus YKL009W, strain mrt4, active compounds read low 1.03 | S. cerevisiae deletion strains, locus YKL068W, active compounds read low 1.01 | S. cerevisiae deletion strains, locus YKL085W, strain MDH1 (second series), active compounds read low 1 | S. cerevisiae deletion strains, locus YKL085W, strain MDH1, active compounds read low 1 | S. cerevisiae deletion strains, locus YKL160W, strain elf1, active compounds read low 1.02 | S. cerevisiae deletion strains, locus YKR001C, strain vps1, active compounds read low 1.01 | S. cerevisiae deletion strains, locus YKR026C, strain gcn3, active compounds read low 1.01 | S. cerevisiae deletion strains, locus YKR091W, strain srl3, active compounds read low 1 | S. cerevisiae deletion strains, locus YLL001W, strain dnm1, active compounds read low 1.04 | S. cerevisiae deletion strains, locus YLL026W, active compounds read low 1.04 | S. cerevisiae deletion strains, locus YLL041C, strain sdh2, active compounds read low 1.02 | S. cerevisiae deletion strains, locus YLR027C, strain aat2, active compounds read low 1.05 | S. cerevisiae deletion strains, locus YLR039C, strain RIC1, active compounds read low 1.01 | S. cerevisiae deletion strains, locus YLR058C, strain SHM2, active compounds read low 1.01 | S. cerevisiae deletion strains, locus YLR102C, strain apc9, active compounds read low 1.02 | S. cerevisiae deletion strains, locus YLR113W, strain HOG1, active compounds read low 1.05 | S. cerevisiae deletion strains, locus YLR221C, strain rsa3, active compounds read low 0.993 | S. cerevisiae deletion strains, locus YLR258W, strain gsy2, active compounds read low 1 | S. cerevisiae deletion strains, locus YLR262C, strain YPT6 (second series), active compounds read low 1.03 | S. cerevisiae deletion strains, locus YLR262C, strain YPT6, active compounds read low 1.04 | S. cerevisiae deletion strains, locus YLR268W, strain sec22, active compounds read low 1.03 | S. cerevisiae deletion strains, locus YLR320W, strain mms22, active compounds read low 0.989 | S. cerevisiae deletion strains, locus YLR330W, strain CHS5, active compounds read low 1 | S. cerevisiae deletion strains, locus YLR342W, strain FKS1 (second series), active compounds read low 1.01 | S. cerevisiae deletion strains, locus YLR342W, strain FKS1, active compounds read low 1.03 | S. cerevisiae deletion strains, locus YLR357W, strain rsc2, active compounds read low 1 | S. cerevisiae deletion strains, locus YLR370C, strain arc18, active compounds read low 1.04 | S. cerevisiae deletion strains, locus YLR371W, strain rom2, active compounds read low 0.999 | S. cerevisiae deletion strains, locus YLR384C, strain iki3, active compounds read low 1.02 | S. cerevisiae deletion strains, locus YLR418C, strain cdc73, active compounds read low 0.995 | S. cerevisiae deletion strains, locus YML016C, strain PPZ1, active compounds read low 1 | S. cerevisiae deletion strains, locus YML032C, strain rad52, active compounds read low 1.02 | S. cerevisiae deletion strains, locus YML120C, strain ndi1, active compounds read low 1.05 | S. cerevisiae deletion strains, locus YML124C, strain tub3, active compounds read low 1.01 | S. cerevisiae deletion strains, locus YMR058W, strain fet3, active compounds read low 1.03 | S. cerevisiae deletion strains, locus YMR078C, strain ctf18, active compounds read low 1.03 | S. cerevisiae deletion strains, locus YMR125W, strain sto1, active compounds read low 0.993 | S. cerevisiae deletion strains, locus YMR129W, active compounds read low 1.02 | S. cerevisiae deletion strains, locus YMR205C, strain PFK2, active compounds read low 1.04 | S. cerevisiae deletion strains, locus YMR223W, strain ubp8, active compounds read low 1.03 | S. cerevisiae deletion strains, locus YMR231W, strain pep5, active compounds read low 1 | S. cerevisiae deletion strains, locus YMR263W, strain SAP30, active compounds read low 1 | S. cerevisiae deletion strains, locus YMR307W, strain GAS1, active compounds read low 1.06 | S. cerevisiae deletion strains, locus YNL067W, strain RPL9B, active compounds read low 1.01 | S. cerevisiae deletion strains, locus YNL071W, strain lat1, active compounds read low 0.994 | S. cerevisiae deletion strains, locus YNL183C, strain NPR1, active compounds read low 0.988 | S. cerevisiae deletion strains, locus YNL209W, strain ssb2, active compounds read low 0.998 | S. cerevisiae deletion strains, locus YNL233W, strain BNI4, active compounds read low 0.974 | S. cerevisiae deletion strains, locus YNL248C, strain rpa49, active compounds read low 0.98 | S. cerevisiae deletion strains, locus YNL250W, strain rad50, active compounds read low 1.02 | S. cerevisiae deletion strains, locus YNL271C, strain bni1, active compounds read low 1.03 | S. cerevisiae deletion strains, locus YNL298W, strain CLA4, active compounds read low 1.03 | S. cerevisiae deletion strains, locus YNL307C, strain MCK1, active compounds read low 1.03 | S. cerevisiae deletion strains, locus YNL322C, strain KRE1 (second series), active compounds read low 1.02 | S. cerevisiae deletion strains, locus YNL322C, strain KRE1, active compounds read low 1 | S. cerevisiae deletion strains, locus YNR049C, strain mso1, active compounds read low 1.01 | S. cerevisiae deletion strains, locus YNR052C, strain pop2, active compounds read low 1.01 | S. cerevisiae deletion strains, locus YOL012C, strain htz1 2.02 | S. cerevisiae deletion strains, locus YOL147C, strain pex11, active compounds read low 1.01 | S. cerevisiae deletion strains, locus YOR001W, strain rrp6, active compounds read low 1.03 | S. cerevisiae deletion strains, locus YOR061W, strain CKA2, active compounds read low 1.01 | S. cerevisiae deletion strains, locus YOR069W, strain VPS5, active compounds read low 1 | S. cerevisiae deletion strains, locus YOR070C, strain gyp1, active compounds read low 0.994 | S. cerevisiae deletion strains, locus YOR080W, strain dia2, active compounds read low 1.03 | S. cerevisiae deletion strains, locus YOR083W, strain WHI5, active compounds read low 1.02 | S. cerevisiae deletion strains, locus YOR106W, strain vam3, active compounds read low 1.04 | S. cerevisiae deletion strains, locus YOR136W, strain idh2, active compounds read low 1.01 | S. cerevisiae deletion strains, locus YOR144C, strain elg1, active compounds read low 1.02 | S. cerevisiae deletion strains, locus YOR184W, strain ser1, active compounds read low 1.02 | S. cerevisiae deletion strains, locus YOR231W, strain MKK1, active compounds read low 1.03 | S. cerevisiae deletion strains, locus YOR265W, strain rbl2, active compounds read low 1.02 | S. cerevisiae deletion strains, locus YOR270C, strain vph1, active compounds read low 1.09 | S. cerevisiae deletion strains, locus YOR290C, strain snf2, active compounds read low 0.981 | S. cerevisiae deletion strains, locus YOR316C, strain cot1, active compounds read low 1.05 | S. cerevisiae deletion strains, locus YPL051W, strain arl3, active compounds read low 1.01 | S. cerevisiae deletion strains, locus YPL055C, strain LGE1, active compounds read low 1.03 | S. cerevisiae deletion strains, locus YPL078C, strain atp4, active compounds read low 1.06 | S. cerevisiae deletion strains, locus YPL106C, strain sse1, active compounds read low 0.997 | S. cerevisiae deletion strains, locus YPL240C, strain hsp82, active compounds read low 1.01 | S. cerevisiae deletion strains, locus YPL256C, strain CLN2, active compounds read low 1.04 | S. cerevisiae deletion strains, locus YPR119W, strain clb2, active compounds read low 1 | S. cerevisiae deletion strains, locus YPR141C, strain kar3, active compounds read low 1.01 | S. cerevisiae deletion strains, locus YPR163C, strain tif3, active compounds read low 1.02 | S. cerevisiae deletion strains, locus YPR167C, strain met16, active compounds read low 1.01 | S. cerevisiae deletion strains, strain wtn01, active compounds read low 1.04 | S. cerevisiae strains, strain wild type, active compounds read low 1
